HP1b chromo inh: HTS for Inhibitors of HP1-beta Chromodomain Interactions with Methylated Histone Tails. 0.56% of 390,000 active. Potency, µM (series often up to 114 µM), most hits filed as inhibitors. Chromobox protein homolog 1 (Homo sapiens), P83916. AlphaScreen HP1-beta / biotin-H3K9me3 peptide binding; further: nearly all actives have a fitted effect of over 70% in size
Target sequence (P83916 whole entry, looked up): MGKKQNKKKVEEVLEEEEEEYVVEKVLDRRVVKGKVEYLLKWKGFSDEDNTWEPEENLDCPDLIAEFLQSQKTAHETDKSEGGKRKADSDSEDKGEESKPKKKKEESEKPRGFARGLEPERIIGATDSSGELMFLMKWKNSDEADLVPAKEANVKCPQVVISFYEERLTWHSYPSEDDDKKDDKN
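AlphaScreen: HP1-beta (50 nM) preformed 30 min with biotin-H3(1-18)K9me3 peptide (50 nM) in PBS pH 7.4, 0.01% Tween-20. Compound added for 30 min at RT, then streptavidin donor/nickel chelate acceptor beads (10 ug/mL) for 30 min.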
L3MBTL1 inh: qHTS Assay for the Inhibitors of L3MBTL1; Lethal(3)malignant brain tumor-like protein 1 (Homo sapiens), Q9Y468; 0.66% of 230,000 active; Potency, µM (series often up to 57.1 µM), hits mostly inhibitors; AlphaScreen L3MBTL1–H3K9me1 peptide binding; further: nearly all actives have a fitted effect of over 60% in size
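AlphaScreen proximity signal between nickel-chelate acceptor and streptavidin donor beads (final 10 ug/mL) reports binding of 50 nM L3MBTL1 to 75 nM biotin-H3 K9me1 peptide; complex incubated with compounds 30 min at room temperature; cefsulodin titration as control.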
G9a block: qHTS Assay for Inhibitors of Histone Lysine Methyltransferase G9a; G9a H3K9 monomethylation, AlphaScreen, 2 h; Potency, µM (series often up to 102 µM), actives largely listed as inhibitors; 8.8% of 350,000 active; AID 504332, 2011; further: nearly all actives have a fitted effect of over 75% in size
Target sequence (Q96KQ7 913-1193 limits assumed): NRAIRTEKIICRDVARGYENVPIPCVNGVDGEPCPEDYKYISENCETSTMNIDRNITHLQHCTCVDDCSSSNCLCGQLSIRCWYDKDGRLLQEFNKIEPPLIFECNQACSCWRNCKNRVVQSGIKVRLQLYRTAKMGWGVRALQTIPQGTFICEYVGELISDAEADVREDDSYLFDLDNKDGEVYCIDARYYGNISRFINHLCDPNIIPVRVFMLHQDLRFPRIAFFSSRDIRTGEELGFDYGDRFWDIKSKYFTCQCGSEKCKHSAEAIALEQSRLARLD
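G9a (20 nM) preincubated 15 min RT with compounds, then 500 nM biotinylated H3K9 peptide and 20 uM SAM added; 2 h RT reaction. Monomethyl-H3K9 product detected by AlphaScreen with anti-H3K9me1 antibody, streptavidin donor and anti-rabbit IgG acceptor beads.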
JMJD2A Tudor inh: qHTS Assay for Inhibitors of JMJD2A-Tudor Domain | 4.4% of 390,000 active | AID 504339, 2011 | Lysine-specific demethylase 4A (Homo sapiens), O75164 | AlphaScreen JMJD2A-Tudor / H3K4me3 peptide binding | Potency, µM (top dose mostly 114 µM), actives largely listed as inhibitors; further: nearly all actives have a fitted effect of over 50% in size
BAZ2B block: qHTS Assay for Inhibitors of BAZ2B; AlphaScreen BAZ2B-H3K14Ac peptide displacement; Potency, µM (doses to about 114 µM), most hits filed as inhibitors; 4.4% of 360,000 active; AID 504333, 2011; further: nearly all actives have a fitted effect of over 60% in size
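Compounds, titrated to a top concentration of 110 uM, were incubated 30 min at room temperature with preformed BAZ2B/acetyl-K14 H3 peptide complex (50 nM each). Proximity signal was measured by AlphaScreen after 20 min with beads.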
Sfp PPTase inh: qHTS Assay for Inhibitors of Bacillus subtilis Sfp phosphopantetheinyl transferase (PPTase); 4'-phosphopantetheinyl transferase ffp (Bacillus subtilis), Q9F4F7; Biochemical Sfp PPTase activity, qHTS; Potency, µM, hits mostly inhibitors; 3.5% of 310,000 active; AID 1490, 2009;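 further: the enzyme is Sfp with the accession as filed and its product quenches rhodamine fluorescence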
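Reaction rates are the 30-min fluorescence difference (ex 525, em 598 nm) in wells containing 15 nM Sfp, 5 uM rhodamine-CoA and 12.5 uM BHQ-2-YbbR at pH 7.6 with 10 mM MgCl2.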
Numbers stand for hits; ! = not active in a repeat; [ ] = dose if it differs, or a comment. This is a sample that favours compounds with a hit; in the whole collection about 12% have one here. The call rests on the fitted dose curve; in most records, active means well fitted curve in the direction sought with a large enough effect; inconclusive means small, poorly fitted or top-dose-only effect, or another doubt; inactive means no such curve, though single readings can be large; an effect the other way counts as inactive or inconclusive.

`O=[N+]([O-])c1cc(C(F)(F)F)cc([N+](=O)[O-])c1Sc1n[nH]c(C(F)(F)F)n1` gave HP1b chromo inh inactive, L3MBTL1 inh inactive, JMJD2A Tudor inh 50µM, BAZ2B block inactive and Sfp PPTase inh 56µM.
For Cc1ccc2nc(N(CCN(C)C)C(=O)c3ccc4ccccc4c3)sc2c1 the results were HP1b chromo inh inactive, G9a block 40µM, JMJD2A Tudor inh 45µM, BAZ2B block inconclusive and Sfp PPTase inh inconclusive.
For O=C(NC(=S)Nc1ccccn1)c1ccc(-c2ccccc2)cc1 the results were HP1b chromo inh inactive, G9a block inactive, JMJD2A Tudor inh inactive, BAZ2B block inactive and Sfp PPTase inh inactive.
Screening Cc1nn2c3c(cnc2c1-c1ccccc1)C(=O)CCC3 returned HP1b chromo inh inactive, L3MBTL1 inh inactive, G9a block inactive, JMJD2A Tudor inh inactive, BAZ2B block inactive and Sfp PPTase inh inactive.
S=C(Nc1cccnc1)NC1CC2CCC1C2 (configuration not stated) was read as HP1b chromo inh inactive, JMJD2A Tudor inh inactive, BAZ2B block 71µM and Sfp PPTase inh inactive.
CCOc1ccc(NS(=O)(=O)c2ccc(C(=O)N(C)Cc3cccc(OC)c3OC)cc2)cc1 was read as HP1b chromo inh inactive, G9a block inactive, JMJD2A Tudor inh 89µM, BAZ2B block inactive and Sfp PPTase inh inactive.
`COc1ccc(N2CC(NC(=O)c3cc4ccccc4o3)CC2=O)cc1OC` (configuration not stated) gave HP1b chromo inh inactive, G9a block inactive, JMJD2A Tudor inh inactive and BAZ2B block inactive.
For Cc1ccc(CNc2nc3c([nH]2)c(=O)n(C)c(=O)n3C)cc1 the results were HP1b chromo inh inactive, L3MBTL1 inh inactive, G9a block 45µM, JMJD2A Tudor inh inactive, BAZ2B block inactive and Sfp PPTase inh inactive.
Screening CCCCN(C)S(=O)(=O)c1ccc(C(=O)N(CCN(C)C)c2nc3ccc(C)cc3s2)cc1 returned HP1b chromo inh inactive, L3MBTL1 inh inactive, G9a block 40µM, JMJD2A Tudor inh inconclusive, BAZ2B block inconclusive and Sfp PPTase inh inactive.
Screening Cc1ccc2scc(N3CCc4ccccc4C3)c(=O)c2c1 returned HP1b chromo inh inactive, G9a block inconclusive, JMJD2A Tudor inh inactive and BAZ2B block inactive.
For O=C(COc1ccccc1O)Nc1ccccc1Cl the results were HP1b chromo inh inactive, L3MBTL1 inh inactive, G9a block inactive[2.33 µM], JMJD2A Tudor inh inactive, BAZ2B block inactive and Sfp PPTase inh inactive.
Screening COc1ccccc1-c1nnc(SCC#CCOC(=O)c2ccc(F)cc2)o1 returned JMJD2A Tudor inh inactive.
`CCN(c1ccccc1)S(=O)(=O)c1ccc(OC)c(NC(=O)C2CC(=O)N(Cc3ccccc3)C2)c1` (configuration not stated) gave HP1b chromo inh inactive, G9a block 56.2µM, JMJD2A Tudor inh inactive, BAZ2B block inactive and Sfp PPTase inh inactive.
N#Cc1ccc(C(=O)Nc2nnc(-c3ccco3)o2)cc1 was read as HP1b chromo inh inactive, L3MBTL1 inh inactive, G9a block inactive, JMJD2A Tudor inh 79µM, BAZ2B block 18µM and Sfp PPTase inh inactive.
Clc1cccc(N2CCN(Cc3ccc(Br)o3)CC2)c1 was read as HP1b chromo inh inconclusive, L3MBTL1 inh inactive, G9a block 6.31µM, JMJD2A Tudor inh 28.2µM, BAZ2B block inconclusive and Sfp PPTase inh inactive.
CC(=O)Oc1cccc(N2C(=O)c3ccccc3C2=O)c1 was read as HP1b chromo inh inactive, L3MBTL1 inh inactive, G9a block inactive, JMJD2A Tudor inh inactive, BAZ2B block inactive and Sfp PPTase inh inactive.
`CN(c1ncnc2c1c(-c1ccccc1)cn2-c1cccc(Cl)c1)C1CCCCC1` gave HP1b chromo inh inactive, G9a block inactive, JMJD2A Tudor inh inactive and BAZ2B block inactive.
Screening O=C1NC(=Nc2ccc3ccccc3c2)S/C1=C/c1ccco1 returned HP1b chromo inh inactive, L3MBTL1 inh 28.2µM, G9a block 50.1µM, JMJD2A Tudor inh inconclusive, BAZ2B block 20µM and Sfp PPTase inh 70.8µM.
`O=C(NC(Cc1ccccc1)C(=O)N1CCN(c2ccccc2O)CC1)c1ccccc1` (configuration not stated) gave HP1b chromo inh inactive, L3MBTL1 inh inactive, G9a block 50µM, JMJD2A Tudor inh inactive and BAZ2B block inactive.
O=C(Nc1ccccc1Cl)c1c(F)c(F)c(F)c(F)c1F was read as HP1b chromo inh inactive and JMJD2A Tudor inh inactive.
For O=C(c1cc(C(F)(F)F)cc(C(F)(F)F)c1)N1CCC2(CCCN(c3ccccc3)C2)CC1 the results were G9a block inactive[12.7 µM] and Sfp PPTase inh inactive.
`COc1ccc(C2C=C(c3ccc(Br)s3)Nc3ncnn32)cc1OC` (configuration not stated) gave L3MBTL1 inh inactive, G9a block 11.2µM, BAZ2B block inconclusive and Sfp PPTase inh 56.2µM.
For Cc1c(C(=O)NCc2n[nH]c(=S)n2-c2ccc(F)cc2)cccc1[N+](=O)[O-] the results were HP1b chromo inh inactive, G9a block 10µM, JMJD2A Tudor inh 40µM, BAZ2B block inactive and Sfp PPTase inh inactive.
Cc1csc(NC(=O)c2ccc(Cl)cc2[N+](=O)[O-])n1 was read as HP1b chromo inh inactive, G9a block inactive, JMJD2A Tudor inh inactive, BAZ2B block inactive and Sfp PPTase inh inactive.
`COc1ccc(/C=C2\SC(=S)N(NC(=O)c3ccncc3)C2=O)cc1OC` gave L3MBTL1 inh inactive, BAZ2B block inconclusive and Sfp PPTase inh inactive.
Screening COc1ccc(CNC(=O)C[C@H]2C[C@H](C(=O)N3CCCCC3)[C@@]3(C)c4[nH]c5ccc(Cl)cc5c4CCN3C2=O)cc1OC returned HP1b chromo inh inactive, L3MBTL1 inh inactive and JMJD2A Tudor inh 56µM.
For CCN1CCN(Cc2ccc(NC(=O)c3ccc(C)c(NC(=O)c4cc(-c5ccc(Br)cc5)n[nH]4)c3)cc2C(F)(F)F)CC1 the results were HP1b chromo inh inactive, G9a block inconclusive, JMJD2A Tudor inh inconclusive, BAZ2B block inconclusive and Sfp PPTase inh 79.4µM.
For O=C(COC(=O)C1CC2CCCC(C1)C2=O)c1cccc(Br)c1 (configuration not stated) the results were HP1b chromo inh inactive, L3MBTL1 inh inactive, G9a block inconclusive, JMJD2A Tudor inh inactive and BAZ2B block inactive.
`O=C(O)CSC1=NC(=Nc2ccc(Cl)cc2)C2(CCCCC2)N1c1cccc(C(=O)O)c1` gave HP1b chromo inh inconclusive, L3MBTL1 inh inactive, G9a block 4.5µM, JMJD2A Tudor inh 22µM, BAZ2B block inconclusive and Sfp PPTase inh inactive.
Screening Cc1cccc(C(c2sc3nc(-c4ccco4)nn3c2O)N2CCOCC2)c1 (configuration not stated) returned HP1b chromo inh inactive, G9a block inactive, JMJD2A Tudor inh inactive and BAZ2B block inactive.
For COc1ccc(NS(=O)(=O)c2cc(OC)ccc2OC)cc1 the results were HP1b chromo inh inactive and JMJD2A Tudor inh inactive.

Screening results deposited in PubChem BioAssay by National Center for Advancing Translational Sciences (NCATS).
